Assay results reported in PubChem BioAssay (NCATS).
Inconclusive results are not listed. Active and inactive are the calls of the source. Calls follow the shape of the dose curve; as a rule, active = well fitted curve in the direction sought with a large enough effect; inconclusive = small, poorly fitted or top-dose-only effect, or another doubt; inactive = no such curve, though single readings can be large; an effect the other way counts as inactive or inconclusive.

Assays:
[1] = qHTS of pediatric cancer cell lines to identify multiple opportunities for drug repurposing: Primary screen for NB1643 cells (AID 1347099); also: nearly all actives have a fitted effect of over 50% in size
Method in brief: (§1)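 Cells plated at 500-1,000/well in growth medium, compounds added after 5 h. MIPE tested at 11 points (from 0.78 nM), NPC at 8 points (from 0.59 nM). CellTiter-Glo luminescence after 48 h; concentration-response curves from primary screen.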

[2] = qHTS of pediatric cancer cell lines to identify multiple opportunities for drug repurposing: Primary screen for LAN-5 cells (AID 1347100)
Method in brief: (§2)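 Viability after 48 h compound treatment at 37C, 500-1,000 cells/well, read as ATP luminescence with CellTiter-Glo. Primary screens used 11-point (MIPE, 0.78 nM-46 µM) or 8-point (NPC, 0.59 nM-46 µM) final concentrations; follow-up screens used 11-point dilutions.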

[3] = qHTS of pediatric cancer cell lines to identify multiple opportunities for drug repurposing: Primary screen for Rh18 cells (AID 1347102); also: nearly all actives have a fitted effect of over 65% in size
Method in brief: as §2

[4] = qHTS of pediatric cancer cell lines to identify multiple opportunities for drug repurposing: Primary screen for OHS-50 cells (AID 1347103); also: nearly all actives have a fitted effect of over 40% in size
Method in brief: (§3)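 Cells (500-1,000/well) rested 5 h, then received compounds for 48 h; metabolically active cells were measured by CellTiter-Glo luminescence. Final concentrations spanned up to 46 µM (MIPE, 11-point) or 0.59 nM-46 µM (NPC, 8-point) in primary screens, 11-point in follow-ups.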

[5] = qHTS of pediatric cancer cell lines to identify multiple opportunities for drug repurposing: Primary screen for RD cells (AID 1347104); also: nearly all actives have a fitted effect of over 55% in size
Method in brief: as §1

[6] = qHTS of pediatric cancer cell lines to identify multiple opportunities for drug repurposing: Primary screen for Rh41 cells (AID 1347108); also: nearly all actives have a fitted effect of over 70% in size
Method in brief: as §1

[7] = qHTS of pediatric cancer cell lines to identify multiple opportunities for drug repurposing: Confirmatory screen for NB1643 cells (AID 1347109); also: nearly all actives have a fitted effect of over 45% in size
Method in brief: as §2

[8] = qHTS of pediatric cancer cell lines to identify multiple opportunities for drug repurposing: Confirmatory screen for A673 cells (AID 1347110); also: nearly all actives have a fitted effect of over 65% in size
Method in brief: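 Concentration-response curves came straight from titrations: 11 points (0.78 nM to 46 µM) for MIPE and several concentrations (0.59 nM to 46 µM) for NPC in primary, 11 points in follow-up. Readout: ATP luminescence at 48 h.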

[9] = qHTS of pediatric cancer cell lines to identify multiple opportunities for drug repurposing: Confirmatory screen for SK-N-MC cells (AID 1347111);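 also: cells exposed to compound for 48 h before the readout; nearly all actives have a fitted effect of over 70% in size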
Method in brief: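 SK-N-MC cells at 500-1,000 cells/well in growth media were pre-incubated 5 h, then exposed to compounds at 11-point dilutions for 48 h at 37 degrees C, 5% CO2. Viability was read as CellTiter-Glo luminescence.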

[10] = qHTS of pediatric cancer cell lines to identify multiple opportunities for drug repurposing: Confirmatory screen for LAN-5 cells (AID 1347113); also: nearly all actives have a fitted effect of over 65% in size
Method in brief: as §2

[11] = qHTS of pediatric cancer cell lines to identify multiple opportunities for drug repurposing: Confirmatory screen for DAOY cells (AID 1347114); also: nearly all actives have a fitted effect of over 65% in size
Method in brief: (§4)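 Viability measured as metabolically active cells via CellTiter-Glo luminescence following 48 hours of compound exposure, 11-point dilutions in confirmatory testing. 500-1,000 cells/well plated 5 hours before dosing; controls were DMSO and 2.3 µM bortezomib.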

[12] = qHTS of pediatric cancer cell lines to identify multiple opportunities for drug repurposing: Confirmatory screen for NB-EBc1 cells (AID 1347115); also: nearly all actives have a fitted effect of over 45% in size
Method in brief: as §2

[13] = qHTS of pediatric cancer cell lines to identify multiple opportunities for drug repurposing: Confirmatory screen for SJ-GBM2 cells (AID 1347116); also: nearly all actives have a fitted effect of over 60% in size
Method in brief: as §4

[14] = qHTS of pediatric cancer cell lines to identify multiple opportunities for drug repurposing: Primary screen for control Hh wild type fibroblast cells (AID 1347106); also: nearly all actives have a fitted effect of over 55% in size
Method in brief: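 Cells (500-1,000/well) in growth media were settled 5 h at 37 degrees C, then given compounds for 48 h. Viability was read as CellTiter-Glo luminescence. Primary runs used MIPE at 11 points (0.78 nM-46 µM) and NPC at 8 points (0.59 nM-46 µM); follow-ups used 11 points.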

[15] = qHTS of pediatric cancer cell lines to identify multiple opportunities for drug repurposing: Primary screen for Rh30 cells (AID 1347107); also: nearly all actives have a fitted effect of over 75% in size
Method in brief: as §2

[16] = qHTS of pediatric cancer cell lines to identify multiple opportunities for drug repurposing: Confirmatory screen for BT-12 cells (AID 1347112); also: nearly all actives have a fitted effect of over 55% in size
Method in brief: as §2

[17] = qHTS of pediatric cancer cell lines to identify multiple opportunities for drug repurposing: Confirmatory screen for BT-37 cells (AID 1347117); also: nearly all actives have a fitted effect of over 55% in size
Method in brief: as §2

[18] = qHTS of pediatric cancer cell lines to identify multiple opportunities for drug repurposing: Primary screen for MG 63 (6-TG R) cells (AID 1347105); also: nearly all actives have a fitted effect of over 50% in size
Method in brief: as §1

[19] = qHTS of pediatric cancer cell lines to identify multiple opportunities for drug repurposing: Primary screen for BT-12 cells (AID 1347101); also: nearly all actives have a fitted effect of over 25% in size
Method in brief: as §3

Measured: Potency
Potency is read from the fitted curve at half-maximal effect.

Cc1cc(N2CCOCC2)cc2[nH]c(-c3c(NC[C@@H](O)c4cccc(Cl)c4)cc[nH]c3=O)nc12
active: [1] 0.332 µM | [2] 0.296 µM | [3] 18.7 µM | [4] 0.0968 µM | [5] 0.59 µM | [6] 0.296 µM | [7] 0.827 µM | [8] 1.17 µM | [9] 0.737 µM | [10] 1.17 µM | [11] 3.29 µM | [12] 1.17 µM | [13] 0.369 µM

NC(=O)Nc1cc(-c2cccc(F)c2)sc1C(=O)N[C@H]1CCCNC1
inactive: [14] | [16]
active: [1] 0.526 µM | [2] 0.469 µM | [4] 0.172 µM | [5] 3.72 µM | [15] 0.833 µM | [6] 1.87 µM | [7] 0.928 µM | [8] 1.85 µM | [9] 0.414 µM | [10] 0.827 µM | [11] 2.33 µM | [12] 1.65 µM | [13] 1.04 µM | [17] 0.827 µM

CS(=O)(=O)N1CCN(Cc2cc3nc(-c4cccc5[nH]ncc45)nc(N4CCOCC4)c3s2)CC1
active: [1] 0.833 µM | [2] 1.05 µM | [3] 1.32 µM | [4] 0.0769 µM | [18] 0.0935 µM | [7] 8.51 µM | [8] 3.39 µM | [9] 1.7 µM | [10] 1.91 µM | [12] 6.03 µM | [13] 21.4 µM | [17] 15.1 µM

COC(=O)[C@]12CCC(C)(C)C[C@@H]1[C@@H]1C(=O)C=C3[C@@]4(C)C=C(C#N)C(=O)C(C)(C)[C@@H]4CC[C@@]3(C)[C@]1(C)CC2
active: [1] 0.662 µM | [2] 0.833 µM | [3] 0.935 µM | [4] 0.685 µM | [18] 0.743 µM | [14] 5.9 µM | [15] 1.48 µM | [6] 1.18 µM | [7] 3.29 µM | [8] 1.65 µM | [9] 3.69 µM | [16] 7.37 µM | [10] 2.61 µM | [12] 5.85 µM | [13] 4.14 µM | [17] 3.69 µM

CN(C1CCc2c(c3ccccc3n2CC(=O)O)C1)S(=O)(=O)c1ccc(F)cc1 (centres undefined)
active: [1] 1.32 µM | [2] 5.26 µM | [5] 4.18 µM | [6] 3.72 µM

Cc1ccc(C(N)=O)cc1Nc1nccc(-c2cn(C(C)C)c3cnccc23)n1
active: [4] 9.68 µM | [5] 16.6 µM | [6] 18.7 µM | [8] 9.55 µM | [9] 7.59 µM | [16] 13.5 µM | [10] 8.51 µM | [13] 21.4 µM | [17] 6.76 µM
inactive: [1] | [3] | [14]

NC(=O)c1c(OCc2c(F)cc(Br)cc2F)nsc1NC(=O)NCCCCN1CCCC1
inactive: [1]
active: [19] 27.3 µM | [4] 24.3 µM | [5] 18.7 µM | [18] 5.9 µM | [15] 20.9 µM | [6] 18.7 µM

CCC1=C[C@@H]2CN(C1)Cc1c([nH]c3ccccc13)[C@@](C(=O)OC)(c1cc3c(cc1OC)N(C)[C@@H]1[C@@](O)(C(=O)OC)[C@H](OC(C)=O)[C@]4(CC)C=CCN5CC[C@]31[C@@H]54)C2
inactive: [15] | [12]
active: [1] 0.059 µM | [2] 0.0093 µM | [19] 0.0769 µM | [4] 0.0432 µM | [8] 0.329 µM | [9] 5.22 µM | [11] 0.657 µM | [13] 5.22 µM | [17] 7.37 µM

COc1cc2c(Nc3ccc(NC(=O)c4ccccc4)cc3)ncnc2cc1OCCCN1CCOCC1
active: [1] 26.4 µM | [2] 0.743 µM | [4] 27.3 µM | [5] 33.2 µM
inactive: [14] | [15]

C=CC(=O)Nc1cc2c(Nc3ccc(F)c(Cl)c3)ncnc2cc1OCCCN1CCOCC1
active: [1] 23.5 µM | [2] 6.62 µM | [18] 23.5 µM | [15] 18.7 µM | [6] 18.7 µM
inactive: [14]

Cc1nc2ccc(CN(C)c3ccc(C(=O)N[C@@H](CCC(=O)O)C(=O)O)s3)cc2c(=O)[nH]1
active: [8] 0.0827 µM | [9] 0.0185 µM
inactive: [1] | [3] | [14] | [15] | [6] | [7] | [16] | [10] | [11]

CC(C)=CCCC(C)=CCCC(C)=CCSc1ccccc1C(=O)O
inactive: [1]
active: [3] 11.8 µM | [4] 1.53 µM | [18] 3.72 µM | [6] 4.69 µM
